According to PubChem BioAssay AID588397 (National Center for Advancing Translational Sciences (NCATS), 2011):
In all, about 1,300 compounds went through this assay and about 1,000 (77%) were called active. Another 7% or so got no clear call; they are omitted. The set was probably picked from earlier hits. The list shows a part of the results. Unmarked numbers belong to inactive results. Calls follow the shape of the dose curve; as a rule, active = well fitted inhibition curve with a large enough effect; inconclusive = small, poorly fitted or top-dose-only effect; inactive = no such curve, though single readings can be large or run the other way.

Test: qHTS of small molecules that selectively kill Giardia lamblia: Hit Validation.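 Also: viability measured as ATP content by luminescence so killing lowers signal; nearly all actives have a fitted effect of over 65% in size.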
Details: Giardia lamblia trophozoite viability, dose-response; series mostly up to 38.3 µM; activity change, negative = killing: at the top concentration
Summary of the method: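 Luminescent ATP signal served as the viability read-out, measured 15-30 min after adding ATP detection reagent to trophozoites that had been incubated with compounds for 48 hrs at 37 deg C anaerobically at 100 cells/well.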
% is scaled to controls: 0 for no effect and ±100 for the full control effect; potency is read from the fitted curve at half-maximal effect.

**Q.** For `CC1CC(C)C(=NNC(N)=O)C(C(O)CC2CCC(=O)NC2=O)C1` (centres undefined), which Potency is on record?
**A.** The Potency was 163 nM (active).

**Q.** For `Cc1nc2c(o1)C(=O)c1ccccc1C2=Nc1ccccc1`, which Potency is on record?
**A.** The Potency was 6500 nM (active).

**Q.** With `COc1cccc2c1C(CO)N1C(C#N)C3CC(C(=O)O)C(C1C2)N3C` (centres undefined) as the compound, how does the Potency read?
**A.** The Potency was 1160 nM (active).

**Q.** With `COc1cc(-c2noc(C)c2C(=O)NCC[C@@H]2CCCN2C)cc(OC)c1OC` as the compound, how does the “activity change, negative = killing” value read?
**A.** Its value is 10.1%.

**Q.** With `O=C(c1ccc([N+](=O)[O-])o1)N1CCc2ccccc21` as the compound, how does the Potency read?
**A.** Its Potency is 1300 nM (active).

**Q.** For `O=C(NNC(=O)c1ccncc1)Nc1cccc([N+](=O)[O-])c1`, which “activity change, negative = killing” value is on record?
**A.** The value was -9.26%.

**Q.** Which Potency does the source give for `Cc1ccc(OCC(=O)c2cc(C)n(C)c2C)c([N+](=O)[O-])n1` here?
**A.** The Potency was 1450 nM (active).

**Q.** For `Cc1cc(C)c2nc(NC(=O)c3ccc([N+](=O)[O-])o3)sc2c1`, which Potency is on record?
**A.** Its Potency is 1160 nM (active).

**Q.** With `Cc1ccc(OCC(=O)c2cc(C)n(-c3ccccc3)c2C)c([N+](=O)[O-])n1` as the compound, how does the Potency read?
**A.** The Potency was 516 nM (active).

**Q.** For `COc1ccc(Cc2nnc(NC(=O)Nc3ccccc3F)s2)cc1OC`, which “activity change, negative = killing” value is on record?
**A.** Its value is -18.3%.

**Q.** With `Cc1ccccc1OCC(=O)N/N=C/c1ccc([N+](=O)[O-])o1` as the compound, how does the Potency read?
**A.** Its Potency is 516 nM (active).

**Q.** Which Potency does the source give for `O=[N+]([O-])c1cccc2nc3ccccc3c(NCCCn3ccnc3[N+](=O)[O-])c12` here?
**A.** The Potency was 1630 nM (active).

**Q.** For `N#CC1C=Cc2c(ccc3ccccc23)N1C(=O)c1ccccc1` (centres undefined), which Potency is on record?
**A.** The Potency was 1630 nM (active).

**Q.** With `CCN1C[C@@H]2[C@@H]3C(=O)N(C)C(=O)[C@@H]3[C@](C)(C1=O)N2C(=O)c1ccc(Cl)c(Cl)c1` as the compound, how does the “activity change, negative = killing” value read?
**A.** Its value is -11.8%.

**Q.** With `c1ccc(-c2cn3nc(-c4ccccc4)sc3n2)cc1` as the compound, how does the Potency read?
**A.** Its Potency is 918 nM (active).

**Q.** With `COc1cc2c(cc1OC)CN(C(=O)c1ccc([N+](=O)[O-])o1)CC2` as the compound, how does the Potency read?
**A.** The Potency was 2050 nM (active).

**Q.** Which Potency does the source give for `Cc1nc(C)c(C(=O)Nc2ncc([N+](=O)[O-])s2)o1` here?
**A.** Its Potency is 1160 nM (active).

**Q.** For `O=C(NC(=S)Nc1ccc(CN2CCOCC2)cc1)c1ccc([N+](=O)[O-])cc1Cl`, which Potency is on record?
**A.** Its Potency is 4100 nM (active).

**Q.** With `O=C(NCc1ccccc1CN1CCCC1)c1cccc(S(=O)(=O)N2CCCC2)c1` as the compound, how does the “activity change, negative = killing” value read?
**A.** Its value is -31%.

**Q.** For `COc1cc(/C=C/c2ccc3cccc(OC)c3n2)c(OC(C)=O)c([N+](=O)[O-])c1`, which Potency is on record?
**A.** Its Potency is 1830 nM (active).

**Q.** For `O=C(N/N=C/c1ccc([N+](=O)[O-])s1)c1cccnc1`, which Potency is on record?
**A.** The Potency was 2310 nM (active).

**Q.** With `CC1(C)Oc2ccc3ccc(=O)oc3c2C(/C=N/O)C1=O` (centres undefined) as the compound, how does the “activity change, negative = killing” value read?
**A.** The value was 5.31%.

**Q.** For `O=[N+]([O-])c1ccc2nc(CO)[nH]c2c1`, which Potency is on record?
**A.** Its Potency is 2310 nM (active).

**Q.** For `O=c1c([N+](=O)[O-])cc(C(F)(F)F)cn1Cc1c(Cl)cccc1Cl`, which Potency is on record?
**A.** Its Potency is 1300 nM (active).

**Q.** Which Potency does the source give for `O=C(Nc1cccnc1)c1ccc([N+](=O)[O-])o1` here?
**A.** Its Potency is 1300 nM (active).

**Q.** With `Cc1cc(C)c2sc(NC(=O)c3ccc([N+](=O)[O-])o3)nc2c1` as the compound, how does the Potency read?
**A.** The Potency was 1160 nM (active).

**Q.** For `Cc1ccc(Nc2ccc([N+](=O)[O-])nc2[N+](=O)[O-])cc1`, which Potency is on record?
**A.** The Potency was 3260 nM (active).

**Q.** With `Cc1ccc(CCNC(=O)CN2C(=O)COc3ccc(S(=O)(=O)N4CCOCC4)cc32)cc1` as the compound, how does the “activity change, negative = killing” value read?
**A.** The value was -1.26%.

**Q.** Which Potency does the source give for `CC1C/C(=C/c2ccncc2)C(=O)/C(=C/c2ccncc2)C1` (centres undefined) here?
**A.** The Potency was 11600 nM (active).
